# Reference: PubChem BioAssay AID2099 (Broad Institute, 2009)
# The campaign covered roughly 330,000 compounds. About 230 (0.07%) were called active. This is one part of a sample in which actives are shown more often than they occur. Unmarked numbers belong to inactive results.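 Rule for the calls: active = more than half of a compound's replicate wells show inhibition beyond 50%, single wells judged on their own value; inconclusive = some, but no more than half, of replicates pass 50% inhibition; inactive = no replicate passes 50% inhibition.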
# Target: Lysine-specific demethylase 4C (Homo sapiens) (UniProt Q9H3R0)
# Sequence (Q9H3R0 1-420 limits assumed): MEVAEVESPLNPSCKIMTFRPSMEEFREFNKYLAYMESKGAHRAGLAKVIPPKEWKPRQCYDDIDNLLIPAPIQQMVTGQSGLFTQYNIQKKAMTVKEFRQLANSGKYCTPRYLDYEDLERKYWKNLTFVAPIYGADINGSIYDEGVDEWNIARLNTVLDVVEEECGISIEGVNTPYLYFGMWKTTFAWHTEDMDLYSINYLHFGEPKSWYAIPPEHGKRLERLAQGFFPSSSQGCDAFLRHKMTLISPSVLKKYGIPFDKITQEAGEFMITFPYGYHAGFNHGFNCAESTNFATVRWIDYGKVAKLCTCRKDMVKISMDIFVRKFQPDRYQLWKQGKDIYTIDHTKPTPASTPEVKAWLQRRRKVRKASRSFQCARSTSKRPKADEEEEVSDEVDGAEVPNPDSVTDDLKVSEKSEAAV
# Assay: JMJD2C H3K9me3 demethylation blockers – biochemical, fluorescence, DELFIA europium, primary screen (AID 2099);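 note: signal counts dimethyl H3K9 product captured on neutravidin plate; 0% = median of DMSO wells and 100% = 0.3 times that DMSO median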
# Details: GST-JMJD2C(1-420) H3K9me3 demethylation, at 2.35 µM, stronger effect = higher value
row,SMILES,inhibition
1,CCOc1ncccc1C(=O)OCC(=O)Nc1cccc(S(=O)(=O)N2CCCCCC2)c1,3.84%
2,NS(=O)(=O)c1ccc(CNC(=S)NC(=O)c2ccco2)cc1,2.82%
3,COc1ccc(C2(CNC(=O)Cc3ccc(OC)c(OC)c3)CCCC2)cc1,-23.7%
4,O=C1CCC(=O)N1CCOP1(=O)COc2ccccc2OC1,2.42%
5,Cc1cc(C)c(S(=O)(=O)N2CCOCC2)cc1C,8.81%
6,COc1cccc(NCCC(=O)c2cccc([N+](=O)[O-])c2)c1,4.3%
7,CCC(C(=O)NCCC(C)C)N(Cc1ccccc1Cl)C(=O)c1snc(C(N)=O)c1N (stereo unspecified),-1.98%
8,CCCCn1c(N)c(N(CC(C)C)C(=O)c2cccc(S(=O)(=O)N3CCN(C(C)=O)CC3)c2)c(=O)[nH]c1=O,-1.72%
9,CCCC(=O)N1CCC(CCC(=O)NC2CC2)CC1,33.1%
10,CCCCn1c(N)c(N(CCOC)C(=O)c2cccc(S(=O)(=O)N(C)c3ccccc3)c2)c(=O)[nH]c1=O,-2.28%
11,COc1ccccc1OCC(=O)Nc1c2c(nn1-c1ccc(F)cc1)CS(=O)(=O)C2,-10.7%
12,Cc1nc2nc(SCC(=O)Nc3cccc(F)c3)[nH]c2cc1Br,6.95%
13,Cc1ccc(NS(=O)(=O)c2ccc(F)cc2)nc1,-1.74%
14,COc1ccc(C)cc1S(=O)(=O)Nc1cc2c3c(c1)CCC(=O)N3CCC2,-0.171%
15,O=C(CSc1nc(=O)n2ccccc2n1)Nc1ccc2c(c1)OCCO2,-1.16%
16,O=C(CC(NS(=O)(=O)c1ccc(Cl)cc1)c1ccco1)NC1CCCC1 (stereo unspecified),-10.3%
17,Cc1ccc(C(=O)CN2C(=O)NC3(CCOc4ccccc43)C2=O)s1 (stereo unspecified),0.803%
18,Cc1noc(NS(=O)(=O)c2ccc(N3CC(O)=C(c4ccccc4)C3=N)cc2)c1C,-10.1%
19,CN(C)c1nc(N)nc(CSc2nnnn2-c2cccc3ccccc23)n1,-13.8%
20,CCC(=O)NC(Nc1cc(C)ccn1)(C(F)(F)F)C(F)(F)F,-10.4%
21,COc1cccc(-c2nnc(N(C)C(=O)c3ccno3)s2)c1,-39.9%
22,O=C(N=C1SC2CS(=O)(=O)CC2N1c1ccccc1)c1ccccc1 (stereo unspecified),1.92%
23,COc1ccccc1CNC(=O)COC(=O)c1cccs1,-6.88%

row,SMILES,inhibition
1,Cc1ccccc1NC(=O)N1CCCC1C(=O)NCc1ccccc1 (stereo unspecified),5.47%
2,COC(=O)c1cc(CNC(=O)CC(C)c2ccccc2)ccc1OC (stereo unspecified),-9.06%
3,Cc1nn(Cc2ccc(F)cc2)c(C)c1NC(=O)c1noc2c1CCc1ccccc1-2,-8.11%
4,COc1ccc(-c2nnc(SC(=O)N3c4ccccc4Sc4ccccc43)o2)cc1,-0.278%
5,Cc1cc(C)n(CCNC(=O)CC2C(=O)NCCN2Cc2ccc(C)o2)n1 (stereo unspecified),-19.8%
6,CC(C)n1c(=S)[nH]c2cc(C(F)(F)F)ccc21,9.24%
7,CCOc1cc(CN2CCCC(CO)(Cc3ccc(F)cc3F)C2)ccc1OC (stereo unspecified),-2.58%
8,Cc1nn(C)c(Cl)c1CN1CCC(Oc2ccc(C(=O)N3CCCC3)cc2)CC1,36.3%
9,CCC(CO)Oc1cc(NCc2ccccc2)c2ncn(C3CCCC3)c2c1 (stereo unspecified),-1.07%
10,O=C(CN1C(=O)NC2(CCCCCC2)C1=O)NCc1ccc(F)cc1,2.24%
11,O=C1C=C(c2ccccc2)CCC1,-14.3%
12,Cc1ccc(C)c(NC(=O)CCC(=O)N/N=C2/CC(=O)CC(C)(C)C2)c1,3.28%
13,O=C(N/C(=C\c1ccc([N+](=O)[O-])cc1)C(=O)N1CCOCC1)c1cccc(Br)c1,-3.44%
14,Cn1ccnc1-c1nnn(-c2ccc(F)cc2)n1,1.58%
15,COC(=O)c1cc(C(=O)NC(C)C2CC3CCC2C3)cc([N+](=O)[O-])c1 (stereo unspecified),-12.5%
16,C=CCN1C(=O)C(O)(CC(=O)c2ccc(Cl)cc2)c2ccccc21 (stereo unspecified),-1.48%
17,CCOc1cnc(-c2c(-c3ccccc3Cl)noc2C)o1,0.379%
18,CC(=O)Nc1ccc(NC(=O)C(C)OC(=O)C2CC(=O)N(CCc3ccccc3)C2)cc1 (stereo unspecified),0.0499%
19,CC(C)C[C@H](NC(=O)C1CCC(CNC(=O)[C@@H]2CCCN2C(=O)OC(C)(C)C)CC1)C(=O)O (stereo partly specified),0.085%
20,COc1ccc(CNC(=O)C(=O)N2CCC3(CC2)OCCN3S(=O)(=O)c2ccc(C)cc2)cc1,28.1%
21,O=C(NCc1ccccn1)c1cnc2sccn2c1=O,-1.24%
22,O=C(/C=C/c1cccs1)c1cc(Cl)ccc1OC(=O)N1CCOCC1,98.5%
23,Cc1ccc(NC(=O)Nc2ccccc2)c(Br)c1,14.6%

row,SMILES,inhibition
1,O=C(NCN1CCN(CCO)CC1)c1cnccn1,-26.1%
2,CC(C)CN(C(=O)Cn1c(=O)cnc2ccccc21)C1CCS(=O)(=O)C1 (stereo unspecified),2.23%
3,CCOC(=O)C(=Cc1ccccc1OC)C(=O)OCC,-1.48%
4,Cc1cc(NC(=O)CCC(=O)N(Cc2ccccc2)C(C(=O)NC2CCCC2)c2ccc(C)o2)no1 (stereo unspecified),-25.8%
5,CN(/C(=N/S(=O)(=O)c1cccs1)c1ccccc1)c1ccc(O)cc1,-2.26%
6,CC(=O)NCCc1ccc(S(=O)(=O)Nc2ccc(C)c(S(=O)(=O)N3CCOCC3)c2)cc1,-18.7%
7,CCCCCOC(=O)C1=C(C)Nc2nnnn2C1c1ccc(OC)c(OC)c1OC (stereo unspecified),-7.05%
8,Cc1cc(NC(=O)Nc2c[nH]c(=O)[nH]c2=O)ccc1Br,53.4% (active)
9,O=C(COC(=O)c1ccccc1NC(=O)c1ccco1)Nc1ccc2c(c1)OC(F)(F)O2,-7.33%
10,O=C(CCCOc1ccccc1)NCc1ccco1,8.15%
11,NS(=O)(=O)c1ccc(NC(=S)NNC(=O)c2cccs2)cc1,0.859%
12,CCOc1ccc(-c2noc(CCC(=O)NC3CCCC3)n2)cc1OC,7.26%
13,O=C1Nc2cc(Cl)c(Cl)cc2N(O)N1c1ccccc1Cl,-2.09%
14,CCC(CO)Oc1cc(NC(=O)c2cccc(F)c2)c2ncn(C(C)C)c2c1 (stereo unspecified),-5.85%
15,Cc1ccc(-n2c(CNc3ccc(F)cc3)nnc2SCC(=O)N2CCOCC2)cc1,0.71%
16,COc1ccc(NC(=O)C2CCC(CNc3c(N4CCCCC4)c(=O)c3=O)CC2)c(OC)c1 (stereo unspecified),-6.37%
17,CC(=O)Nc1ccc(NC(=O)CCN2C(=O)C3CC=CCC3C2=O)cc1 (stereo unspecified),3.08%
18,CCCCn1c(N)c(N(CC(C)C)C(=O)c2cccc(S(=O)(=O)N3CC(C)OC(C)C3)c2)c(=O)[nH]c1=O (stereo unspecified),-2.81%
19,COc1cc(CN(C)Cc2nc3cc(C(F)(F)F)ccc3c(=O)[nH]2)ccc1OC(F)F,-0.492%
20,C/C=C/C(=O)Nc1nnc(C(C)C)s1,-0.768%
21,O=C(O)C1CCN1C1CCCCC1 (stereo unspecified),-9.8%
22,COc1ccc(F)c(-c2nc(CN3CCC(c4ccccc4)CC3)c(C)o2)c1,-8.87%
23,O=C(N1CCCCC1)N1CCN(C(=O)N2CCCCC2)CC1,-0.997%

row,SMILES,inhibition
1,COC(C[C@@H](O)[C@H](C)[C@H](O)COCc1ccccc1)OC,13.4%
2,CCc1ccc[n+](-c2nc([O-])sc2C=O)c1,22.8%
3,COCc1cc(C)nc2sc3c(=O)n(-c4cccc5ccccc45)nnc3c12,-7.85%
4,CCOc1ccc(-n2c(N)c(C(=O)NCC3CCCO3)sc2=S)cc1 (stereo unspecified),-1.83%
5,CC1CCN(C(=O)/C(=C\c2ccccc2F)NC(=O)c2ccccc2)CC1,0.57%
6,CCOc1ccc(NC(=O)CN(C)CC(=O)NC(C)c2ccccc2)cc1OCC (stereo unspecified),2.69%
7,CCCCc1ccc(S(N)(=O)=O)cc1,1.85%
8,COc1ccc(Cl)cc1N(CC(=O)N/N=C/c1ccc(OCC(N)=O)cc1)S(C)(=O)=O,4.78%
9,Cc1ccc(C2=NN(C)c3nc4ccccc4n3C2)cc1,4.06%
10,CCC(C)(C(=O)NC1CCCCC1)N(C)C(=O)c1ccc2c(c1)OCO2 (stereo unspecified),10.3%
11,CC(=O)Nc1ccc(Nc2ncnc3c2nnn3Cc2ccccc2Cl)cc1,1.4%
12,COc1cccc(CN(C)C(=O)CC23CC4CC(CC(C4)C2)C3)c1OC,8.93%
13,CCC(c1nnc(SCC(=O)NNC(=O)c2ccccc2)n1Cc1ccccc1)N(C)C (stereo unspecified),24.1%
14,Cc1ccc2nc(-c3ccc(NC(=O)CN(C)S(=O)(=O)c4ccccc4)cc3)sc2c1,-15.6%
15,C/C(=N\NC(=O)COc1ccc(C)cc1[N+](=O)[O-])c1ccc2c(c1)OCCO2,9.39%
16,CN(CC1CCCO1)S(=O)(=O)c1ccc(C(=O)Nc2ccc([N+](=O)[O-])cc2)cc1 (stereo unspecified),-19.5%
17,CN(C(=O)CSc1cccc[n+]1[O-])C1CCCCC1,-11.4%
18,CCOC(=O)c1sc(-c2cccc([N+](=O)[O-])c2)cc1N,0.615%
19,CC(C)N(Cc1nnc(-c2ccc(Cl)cc2)o1)C(=O)C1=COCCO1,0.031%
20,CCN(C(=O)CSc1ncnc2sccc12)c1c(N)n(Cc2ccccc2)c(=O)[nH]c1=O,-1.94%
21,COc1cc2nc(CN(C)Cc3ccc(F)cc3)[nH]c(=O)c2cc1OC,-7.12%
22,Nc1nc(NCC(=O)O)nc(N2CCCCCC2)c1[N+](=O)[O-],21.9%
